35 compounds from PubChem BioAssay AID588800 (Johns Hopkins Ion Channel Center, 2011) can be followed below.

The structures appear in SMILES notation. The source made the active and inactive calls.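 How the source made its calls: active means peak inhibition of the KCNQ2 potassium channel above 30% at some tested dose, plus a fitted dose response curve; inactive means no inhibition at any dose, or no curve.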

Potassium voltage-gated channel subfamily KQT member 2 (Rattus norvegicus), sequence (O88943 whole entry, looked up): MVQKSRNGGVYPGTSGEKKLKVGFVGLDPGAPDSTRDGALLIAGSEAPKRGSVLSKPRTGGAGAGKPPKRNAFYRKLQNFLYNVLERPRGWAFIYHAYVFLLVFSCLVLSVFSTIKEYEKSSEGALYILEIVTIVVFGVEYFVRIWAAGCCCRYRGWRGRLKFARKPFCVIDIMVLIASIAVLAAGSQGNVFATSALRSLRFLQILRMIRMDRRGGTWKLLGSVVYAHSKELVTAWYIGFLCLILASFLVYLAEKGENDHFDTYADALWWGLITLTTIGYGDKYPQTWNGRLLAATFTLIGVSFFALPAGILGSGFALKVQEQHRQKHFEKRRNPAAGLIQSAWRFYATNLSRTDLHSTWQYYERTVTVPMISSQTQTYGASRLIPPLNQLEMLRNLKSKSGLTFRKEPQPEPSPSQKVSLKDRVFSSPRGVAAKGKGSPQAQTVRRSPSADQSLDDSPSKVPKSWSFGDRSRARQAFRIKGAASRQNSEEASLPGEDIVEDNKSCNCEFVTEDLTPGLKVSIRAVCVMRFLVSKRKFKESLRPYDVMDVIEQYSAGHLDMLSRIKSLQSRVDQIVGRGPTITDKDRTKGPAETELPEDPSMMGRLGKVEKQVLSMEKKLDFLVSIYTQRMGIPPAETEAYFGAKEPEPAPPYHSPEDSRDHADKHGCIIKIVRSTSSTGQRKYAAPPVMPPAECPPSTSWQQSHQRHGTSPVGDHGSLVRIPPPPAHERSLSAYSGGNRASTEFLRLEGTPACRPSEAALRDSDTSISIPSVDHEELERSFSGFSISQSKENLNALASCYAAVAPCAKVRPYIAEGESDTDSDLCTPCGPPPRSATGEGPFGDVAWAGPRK

The experiment concerns the target Potassium voltage-gated channel subfamily KQT member 2 (Rattus norvegicus) (UniProt O88943). The experiment is described as follows: blockade of KCNQ2 thallium flux – cell-based, FluxOR thallium flux, CRC set 2, selectivity assay for KCNK9 inhibitor project, SAR follow-up (AID 588800). The conditions noted are these: KCNQ2-expressing cells; series mostly up to 30 µM.
`CC(C1CC2CCC1C2)n1c(-c2ccccc2)n[nH]c1=S` (stereo not given): the compound was classed as inactive.

Take `COc1ccccc1C(=O)Nc1cccc(NC(=O)c2ccccc2C(C)C)c1`: the result was inactive. With `Cc1cccc(C(=O)Nc2cccc(NC(=O)c3ccc(C(C)(C)C)cc3)c2)c1` the entry was “inactive”; with `O=C(Nc1cccc(NC(=O)c2ccoc2)c1)c1ccccc1`, “inactive”. Then `Cc1cccc(C(=O)Nc2cccc(NC(=O)c3ccccc3OCC(C)C)c2)c1`, with “inactive”; and `COc1cccc(C(=O)Nc2cccc(NC(=O)c3ccccc3)c2)c1`, with “inactive”; and `O=C(Nc1cccc(NC(=O)c2ccc(Cl)cc2)c1)c1ccccc1`, with “inactive”.

As to `CC(C)(C)c1ccc(C(=O)Nc2cccc(NC(=O)c3ccccc3)c2)cc1`, the call was inactive. With `COc1ccccc1C(=O)Nc1cccc(NC(=O)c2cccc(C)c2)c1` the entry was “inactive”.

For the compound `Cc1cccc(C(=O)Nc2cccc(NC(=O)c3ccccc3Cl)c2)c1`, the outcome was inactive.

Turning to `CCOc1ccc(NC(=O)c2cccc(NC(=O)C3CCCC3)c2)cc1`, the compound was called inactive. Turning to `Cc1cccc(C(=O)Nc2cccc(NC(=O)c3cccs3)c2)c1`, the compound was classed as inactive. On to `O=C(Nc1cccc(NC(=O)c2cccc(F)c2)c1)c1ccccc1`, for which the compound was called inactive. On to `Cc1cccc(C(=O)Nc2cccc(NC(=O)c3ccccc3C)c2)c1`, for which the compound was called inactive. Then `COc1ccc(C(=O)Nc2cccc(NC(=O)c3cccc(C)c3)c2)cc1`, with “inactive”.

As for `O=C(Nc1cccc(NC(=O)c2ccncc2)c1)c1ccccc1`, the compound was classed as inactive. Then `COc1ccccc1NC(=O)c1cccc(NC(=O)C2CCCCC2)c1`, with “inactive”; and `CCOc1ccccc1NC(=O)c1cccc(NC(=O)c2ccccc2OC)c1`, with “inactive”.

As for `O=C(Nc1cccc(NC(=O)c2ccccc2Cl)c1)c1ccccc1`, the call was inactive. With `CCOc1ccccc1NC(=O)c1cccc(C(=O)NC2CCCC2)c1`, the compound was called inactive.

`CCOc1ccccc1NC(=O)c1cccc(NC(=O)c2ccc(C(F)(F)F)cc2)c1`: the compound was classed as inactive. Then `COc1ccccc1C(=O)Nc1cccc(NC(=O)c2ccccc2OC(F)(F)F)c1`, with “inactive”; and `CCOc1ccccc1C(=O)Nc1cccc(NC(=O)C2CCCC2)c1`, with “inactive”; and `Cc1cccc(S(=O)(=O)Nc2cccc(NC(=O)c3ccccc3)c2)c1`, with “inactive”. Then `COc1cccc(OC)c1C(=O)Nc1cccc(NC(=O)c2cccc(C)c2)c1`, with “inactive”. Then `COc1ccccc1NC(=O)c1cccc(NC(=O)c2ccccc2OC)c1`, with “inactive”; and `Cc1ccc(C(=O)Nc2cccc(NC(=O)c3ccccc3)c2)cc1`, with “inactive”. Consider `COc1ccccc1NC(=O)c1cccc(NC(=O)c2ccccc2C(F)(F)F)c1`, for which the compound was classed as inactive. Then `CCOc1ccccc1NC(=O)c1cccc(NC(=O)c2ccc(OC)cc2)c1`, with “inactive”; and `Cc1cccc(C(=O)Nc2cccc(NC(=O)c3ccco3)c2)c1`, with “inactive”. In the case of `CCOc1ccccc1NC(=O)c1cccc(NC(=O)c2cccc(Cl)c2)c1`, the compound was called inactive. For `O=C(Nc1cccc(NC(=O)c2ccco2)c1)c1ccccc1`, the compound was called inactive. Then `CCOc1ccccc1NC(=O)c1cccc(NC(=O)C2CCOC2)c1` (stereo not given), with “inactive”. Then `CCOc1ccccc1NC(=O)c1cccc(NC(=O)C2CCCO2)c1` (stereo not given), with “inactive”; and `CCOc1ccccc1NC(=O)c1cccc(NC(=O)C2CCCCC2)c1`, with “inactive”.
